Measurements as given in the supplement of paper PMC6522484.
± gives the standard deviation of the averaged measurements.

Legend:
DLD1 [1] = test: cell viability (CellTiter-Glo) relative to plate median (fraction of plate median); higher = more viable cells; conditions: 10 µM, treatment time 24 h
How it was run: (§1)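 Values are the mean of two independent replicates of luminescence normalised to the plate median with webcellHTS2, using the additive method without log transformation. They come from colorectal cancer cell lines stably transduced with lentiviral TCF/Wnt firefly luciferase reporters (7TFP or TCF4/Wnt), seeded in 384-well plates. After 24 h the cells got kinase inhibitor library compounds at a final 10 µM for 24 h, and parallel plates were read for firefly luciferase or CellTiterGlo on a Tecan F500.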

HCT116 [2] = test: as above; conditions: 10 µM; treatment time 24 h; reporter: TCF4/Wnt
How it was run: as §1

SW480 [3] = test: as above; conditions: 10 µM; treatment time 24 h; reporter: 7TFP
How it was run: as §1

DLD1 [4] = test: TCF/Wnt firefly luciferase reporter signal relative to plate median (fraction of plate median); higher = higher Wnt reporter signal; conditions: 10 µM, treatment time 24 h
How it was run: as §1

HCT116 [5] = test: as above; conditions: 10 µM; treatment time 24 h; reporter: TCF4/Wnt
How it was run: as §1

SW480 [6] = test: as above; conditions: 10 µM; treatment time 24 h; reporter: 7TFP
How it was run: as §1

| Structure (SMILES) | cell viability (DLD1 [1]; reporter: 7TFP) | cell viability (DLD1 [1]; reporter: TCF4/Wnt) | cell viability (HCT116 [2]) | cell viability (SW480 [3]) | TCF/Wnt firefly luciferase reporter signal (DLD1 [4]; reporter: 7TFP) | TCF/Wnt firefly luciferase reporter signal (DLD1 [4]; reporter: TCF4/Wnt) | TCF/Wnt firefly luciferase reporter signal (HCT116 [5]) | TCF/Wnt firefly luciferase reporter signal (SW480 [6]) |
| --- | --- | --- | --- | --- | --- | --- | --- | --- |
| CCCCCCCCCCCCc1ccc(S(=O)(=O)Nc2nncs2)cc1 | 1.03 ± 0.05 | 0.966 ± 0.037 | 1.16 ± 0.035 | 0.91 ± 0.016 | 0.981 ± 0.041 | 1.14 ± 0.18 | 1.21 ± 0.16 | 0.959 ± 0.12 |
| CN(c1ncccc1CNc1nc(Nc2ccc3c(c2)CC(=O)N3)ncc1C(F)(F)F)S(C)(=O)=O | 0.974 ± 0.19 | 1.06 ± 0.071 | 0.698 ± 0.21 | 1.19 ± 0.11 | 0.732 ± 0.28 | 1.66 ± 0.33 | 0.2 ± 0.037 | 0.9115 ± 0.0064 |
| N#C/C(=C\c1ccc(O)c(O)c1)C(=O)NCc1ccccc1 | 0.874 ± 0.063 | 0.946 ± 0.031 | 1.08 ± 0.028 | 0.94 ± 0.032 | 0.656 ± 0.15 | 1.2 ± 0.13 | 1.1 ± 0.021 | 0.834 ± 0.016 |
| FC(F)c1nc2ccccc2n1-c1nc(N2CCOCC2)nc(N2CCOCC2)n1 | 0.82 ± 0.08 | 0.835 ± 0.016 | 0.829 ± 0.042 | 1.065 ± 0.0071 | 0.673 ± 0.019 | 0.891 ± 0.11 | 1.01 ± 0.061 | 1.03 ± 0.17 |
| CO[C@H]1C[C@@H]2CC[C@@H](C)[C@@](O)(O2)C(=O)C(=O)N2CCCC[C@H]2C(=O)O[C@H]([C@H](C)C[C@@H]2CC[C@@H](OP(C)(C)=O)[C@H](OC)C2)CC(=O)[C@H](C)/C=C(\C)[C@@H](O)[C@@H](OC)C(=O)[C@H](C)C[C@H](C)/C=C/C=C/C=C/1C [Deforolimus (Ridaforolimus)] | 0.979 ± 0.086 | 1.08 ± 0.092 | 0.979 ± 0.044 | 1.27 ± 0.021 | 0.844 ± 0.022 | 1.02 ± 0.24 | 0.799 ± 0.43 | 1.11 ± 0.39 |
| CCc1cc(Nc2nccc(-c3c(-c4ccc(OC)c(C(=O)Nc5c(F)cccc5F)c4)nc4ccccn34)n2)c(OC)cc1N1CCC(N2CCN(S(C)(=O)=O)CC2)CC1 | 0.925 ± 0.059 | 0.995 ± 0.12 | 1.1 ± 0.028 | 0.974 ± 0.066 | 0.939 ± 0.035 | 0.977 ± 0.047 | 1.25 ± 0.05 | 1.24 ± 0.085 |
| CNC(=O)c1ccccc1Nc1nc(Nc2ccc(N3CCOCC3)cc2OC)ncc1Cl | 0.8225 ± 0.00071 | 0.933 ± 0.069 | 0.895 ± 0.049 | 1.02 ± 0.073 | 0.638 ± 0.0099 | 0.823 ± 0.17 | 1.22 ± 0.28 | 1.08 ± 0.014 |
| Cc1[nH]nc2ccc(-c3cncc(OC[C@@H](N)Cc4ccccc4)c3)cc12 | 1.02 ± 0.18 | 1.17 ± 0.05 | 0.755 ± 0.036 | 1.19 ± 0.099 | 0.51 ± 0.029 | 0.189 ± 0.021 | 0.196 ± 0.047 | 0.822 ± 0.042 |
| Cc1ccc(F)c(NC(=O)Nc2ccc(-c3cccc4[nH]nc(N)c34)cc2)c1 [Linifanib (ABT-869)] | 0.833 ± 0.063 | 0.948 ± 0.1 | 0.764 ± 0.03 | 0.883 ± 0.042 | 1.05 ± 0.086 | 1.33 ± 0.31 | 0.906 ± 0.15 | 0.872 ± 0.42 |
| CCC[C@H](NC(=O)/C(C#N)=C/c1cccc(Br)n1)c1ccccc1 | 0.421 ± 0.17 | 0.532 ± 0.038 | 0.13 ± 0.066 | 0.826 ± 0.11 | 0.0449 ± 0.0065 | 0.0661 ± 0.016 | 0.0353 ± 0.0076 | 0.037 ± 0.0048 |
| Oc1cccc(-c2nc(N3CCOCC3)c3oc4ncccc4c3n2)c1 | 0.906 ± 0.036 | 0.917 ± 0.038 | 0.862 ± 0.15 | 1.12 ± 0.05 | 0.717 ± 0.061 | 0.954 ± 0.093 | 0.869 ± 0.012 | 1.1 ± 0.24 |
| O=C(Nc1c[nH]nc1-c1nc2ccc(CN3CCOCC3)cc2[nH]1)NC1CC1 | 0.842 ± 0.038 | 0.817 ± 0.022 | 0.566 ± 0.1 | 1.02 ± 0.14 | 0.865 ± 0.018 | 1.575 ± 0.0071 | 0.189 ± 0.0099 | 0.84 ± 0.052 |
| Cn1c(=O)c(F)c(Nc2ccc(I)cc2F)c2c(=O)n(C[C@@H](O)CO)cnc21 | 1.24 ± 0.05 | 1.2 | 0.9705 ± 0.0035 | 1.18 ± 0.035 | 1.66 ± 0.057 | 1.61 ± 0.62 | 1.31 ± 0.42 | 2.19 ± 0.11 |
| S=C(NCc1ccc2c(c1)OCO2)N1CCN(c2ncnc3c2oc2ccccc23)CC1 [Amuvatinib (MP-470)] | 0.997 ± 0.047 | 1.03 ± 0.091 | 1.15 ± 0.17 | 0.869 ± 0.013 | 1.07 ± 0.092 | 1.23 ± 0.057 | 1.13 ± 0.29 | 0.953 ± 0.12 |
| Nc1ccc(-c2ccc3ncc4ccc(=O)n(-c5cccc(C(F)(F)F)c5)c4c3c2)cn1 [Torin 2] | 0.949 ± 0.031 | 0.9595 ± 0.005 | 0.681 ± 0.085 | 1.11 ± 0.064 | 0.355 ± 0.027 | 0.523 ± 0.032 | 0.641 ± 0.073 | 0.817 ± 0.0099 |
| C[C@@H](Oc1cc(-c2cnn(C3CCNCC3)c2)cnc1N)c1c(Cl)ccc(F)c1Cl | 0.882 ± 0.067 | 1.04 ± 0.042 | 0.674 ± 0.1 | 0.996 ± 0.048 | 0.833 ± 0.16 | 0.831 ± 0.077 | 0.978 ± 0.29 | 0.682 ± 0.15 |
| CO[C@H]1C[C@@H]2CC[C@@H](C)[C@@](O)(O2)C(=O)C(=O)N2CCCC[C@H]2C(=O)O[C@H]([C@H](C)C[C@@H]2CC[C@@H](O)[C@H](OC)C2)CC(=O)[C@H](C)/C=C(\C)[C@@H](O)[C@@H](OC)C(=O)[C@H](C)C[C@H](C)/C=C/C=C/C=C/1C [Rapamycin (Sirolimus)] | 1.07 ± 0.1 | 0.904 ± 0.15 | 0.95 ± 0.017 | 1.24 ± 0.014 | 1.07 ± 0.071 | 1.09 ± 0.26 | 1.38 ± 0.42 | 1.65 ± 0.11 |
| Cc1cc2c(F)c(Oc3ncnn4cc(OC[C@@H](C)OC(=O)[C@H](C)N)c(C)c34)ccc2[nH]1 | 1.06 ± 0.042 | 0.938 ± 0.052 | 0.981 ± 0.041 | 1.23 ± 0.071 | 1.03 ± 0.11 | 1.135 ± 0.0071 | 0.852 ± 0.16 | 1.28 ± 0.099 |
| Cc1c(NC(=O)OC[C@@H]2COCCN2)cn2ncnc(Nc3ccc4c(cnn4Cc4cccc(F)c4)c3)c12 | 1.04 | 0.97 ± 0.17 | 1.13 ± 0.22 | 1.01 ± 0.092 | 1.27 ± 0.099 | 1.32 ± 0.2 | 1.01 ± 0.036 | 1.3 ± 0.078 |
| Cc1cc(C)c(/C=C2\C(=O)Nc3ccccc32)[nH]1 [Semaxanib (SU5416)] | 0.951 ± 0.016 | 1.02 ± 0.038 | 1.2 ± 0.071 | 0.879 ± 0.028 | 1.47 ± 0.021 | 1.335 ± 0.0071 | 0.91 ± 0.11 | 1.04 ± 0.021 |
| Cn1cc(-c2ccc3ncc(Cc4ccc5ncccc5c4)n3n2)cn1 | 1.045 ± 0.0071 | 1.06 ± 0.094 | 1.15 ± 0.028 | 0.911 ± 0.032 | 0.931 ± 0.021 | 0.769 ± 0.21 | 0.991 ± 0.61 | 0.587 ± 0.28 |
